# Test results published in the supplement of paper PMC8728848.
# Shown is part of a subset that was picked to be rich in the strongest signals.
# B1: PX9896A-bth-573-26-573 (Bacteroides thetaiotaomicron) (protein)
# chain: ETNNLKTKEDMYKYFGTSKSMLTHVYSYMPQGYQLFATSGGIFTEDRYSMRDCASDDGEFGAYADNIQNTNNGNWSPIKTYDDSWTLYRGIRAANSFIAEIAQVDFTRYEHDGQYTNWMKQLKYFPYEARVLRAHYFFELARRYGDIAMPLEVLTEEEANTIGKTPFSEVISFIVSECDDAANNLPDSYVNEPGAEIGRVTKGFAMAVKSKALLYAASKLHNPSMDTELWKKSAKAAIDIINTGLYSLDPQESANNLDSKEVVLMRINGDDSDFEMFNLPLRMTAGTRTSSLIPYSNYPSQNLVDAFETVNGYKVTLENTGWVCEDPAFDPQSPYENRDKRFYRAILANGMSFKDYTIETFKGGADDGIVSQGGSPTGYFLRKYIQEATSFEPGKEAVSKHHWVIYRYAETLLTYAESMVNAFNDVNYTDETYKYSALWAINEVRKNADMPLIPSMGKDEFMERLYNEWRVEFAFEDHRFWDVRRWKIADTTQRELYGVKIEKQADGTFNFYKNLYETRNWRDCMYLYPIPQSELYKNTNLNPQNTGW
# What was measured:
# Assay in all cases: glycan array binding signal (z-score within array); higher = stronger binding
# Conditions in all cases: glycan notation: IUPAC condensed, linker removed
# GlcNAc(b1-3)Gal(b1-4)Glc = target: GlcNAc(b1-3)Gal(b1-4)Glc
# Summary of the method: (§1)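 Negative Z-scores can be read as non-binding. The Z-score is calculated within each array and then averaged across arrays of one protein sequence at different concentrations or buffers and across linkers. Arrays, 3228 in all, were curated from the Consortium for Functional Glycomics database and kept only where the protein sequence was available.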
# [1] = target: GlcNAc(b1-3)Gal(b1-4)GlcNAc(b1-2)[GlcNAc(b1-3)Gal(b1-4)GlcNAc(b1-6)]Man(a1-6)[GlcNAc(b1-3)Gal(b1-4)GlcNAc(b1-2)Man(a1-3)]Man(b1-4)GlcNAc(b1-4)GlcNAc
# Summary of the method: as §1
# [2] = target: GlcNAc(b1-3)Gal(b1-4)GlcNAc(b1-3)Gal(b1-4)GlcNAc
# Summary of the method: as §1
# [3] = target: GlcNAc(b1-4)GlcNAc(b1-4)GlcNAc(b1-4)GlcNAc(b1-4)GlcNAc(b1-4)GlcNAc
# Summary of the method: as §1
# [4] = target: GlcNAc6S(b1-3)Gal(b1-4)GlcNAc
# Summary of the method: as §1
# [5] = target: Neu5Ac(a2-3)Gal(b1-3)GalNAc
# Summary of the method: as §1
# [6] = target: Neu5Ac(a2-3)Gal(b1-3)GlcNAc(b1-2)Man(a1-3)[GlcNAc(b1-4)][Neu5Ac(a2-3)Gal(b1-3)GlcNAc(b1-2)Man(a1-6)]Man(b1-4)GlcNAc(b1-4)GlcNAc
# Summary of the method: as §1
# [7] = target: Neu5Ac(a2-3)Gal(b1-4)GlcNAc(b1-2)[Neu5Ac(a2-3)Gal(b1-4)GlcNAc(b1-4)]Man(a1-3)[GlcNAc(b1-4)][Neu5Ac(a2-3)Gal(b1-4)GlcNAc(b1-2)[Neu5Ac(a2-3)Gal(b1-4)GlcNAc(b1-6)]Man(a1-6)]Man(b1-4)GlcNAc(b1-4)GlcNAc
# Summary of the method: as §1
# [8] = target: Neu5Ac(a2-3)Gal(b1-4)GlcNAc(b1-3)Gal(b1-4)GlcNAc(b1-2)Man(a1-3)[Neu5Ac(a2-3)Gal(b1-4)GlcNAc(b1-3)Gal(b1-4)GlcNAc(b1-2)Man(a1-6)]Man(b1-4)GlcNAc(b1-4)GlcNAc
# Summary of the method: as §1
# [9] = target: Neu5Ac(a2-3)Gal(b1-4)GlcNAc(b1-3)Gal(b1-4)[Fuc(a1-3)]GlcNAc
# Summary of the method: as §1
# [10] = target: Neu5Ac(a2-3)Gal(b1-4)[Fuc(a1-3)]GlcNAc(b1-2)Man
# Summary of the method: as §1
# [11] = target: Neu5Ac(a2-3)Gal(b1-4)[Fuc(a1-3)]GlcNAc(b1-3)GalNAc
# Summary of the method: as §1
# [12] = target: Neu5Ac(a2-3)Gal6S(b1-4)[Fuc(a1-3)]GlcNAc
# Summary of the method: as §1
# [13] = target: Neu5Ac(a2-3)[GalNAc(b1-4)]Gal(b1-4)GlcNAc(b1-3)GalNAc
# Summary of the method: as §1
# [14] = target: Neu5Ac(a2-6)Gal(b1-4)GlcNAc(b1-2)Man
# Summary of the method: as §1
# [15] = target: Neu5Ac(a2-6)Gal(b1-4)GlcNAc(b1-2)Man(a1-6)[GlcNAc(b1-2)Man(a1-3)]Man(b1-4)GlcNAc(b1-4)GlcNAc
# Summary of the method: as §1
# [16] = target: Neu5Ac(a2-6)Gal(b1-4)GlcNAc(b1-2)[Neu5Ac(a2-6)Gal(b1-4)GlcNAc(b1-4)]Man(a1-3)[GlcNAc(b1-4)][Neu5Ac(a2-6)Gal(b1-4)GlcNAc(b1-2)[Neu5Ac(a2-6)Gal(b1-4)GlcNAc(b1-6)]Man(a1-6)]Man(b1-4)GlcNAc(b1-4)GlcNAc
# Summary of the method: as §1
# [17] = target: Neu5Ac(a2-6)Gal(b1-4)GlcNAc(b1-2)[Neu5Ac(a2-6)Gal(b1-4)GlcNAc(b1-6)]Man(a1-6)[Neu5Ac(a2-6)Gal(b1-4)GlcNAc(b1-2)Man(a1-3)][GlcNAc(b1-4)]Man(b1-4)GlcNAc(b1-4)GlcNAc
# Summary of the method: as §1
# [18] = target: Neu5Ac(a2-6)Gal(b1-4)GlcNAc(b1-3)Gal(b1-4)GlcNAc(b1-3)Gal(b1-4)GlcNAc(b1-2)Man(a1-3)[Neu5Ac(a2-6)Gal(b1-4)GlcNAc(b1-3)Gal(b1-4)GlcNAc(b1-3)Gal(b1-4)GlcNAc(b1-2)Man(a1-6)]GalNAc
# Summary of the method: as §1
# [19] = target: Neu5Ac(a2-8)Neu5Ac(a2-3)[GalNAc(b1-4)]Gal(b1-4)Glc
# Summary of the method: as §1
# [20] = target: Neu5Ac(a2-8)Neu5Ac(a2-8)Neu5Ac(a2-3)Gal(b1-4)Glc
# Summary of the method: as §1
# [21] = target: Neu5Ac(a2-8)Neu5Ac(a2-8)Neu5Ac(a2-8)Neu5Ac(a2-3)[GalNAc(b1-4)]Gal(b1-4)Glc
# Summary of the method: as §1
# [22] = target: Neu5Ac(a2-8)Neu5Gc(a2-3)Gal(b1-4)GlcNAc
# Summary of the method: as §1
# Neu5Ac(b2-6)GalNAc = target: Neu5Ac(b2-6)GalNAc
# Summary of the method: as §1
# Neu5Gc(a2-6)GalNAc = target: Neu5Gc(a2-6)GalNAc
# Summary of the method: as §1
binder,measurement,setting,value
B1,glycan array binding signal (z-score),GlcNAc(b1-3)Gal(b1-4)Glc,0.621
same,glycan array binding signal (z-score),[1],0.497
same,glycan array binding signal (z-score),[2],-0.759
same,glycan array binding signal (z-score),[3],-0.604
same,glycan array binding signal (z-score),[4],0.875
same,glycan array binding signal (z-score),[5],-0.359
same,glycan array binding signal (z-score),[6],-0.678
same,glycan array binding signal (z-score),[7],-0.635
same,glycan array binding signal (z-score),[8],-0.638
same,glycan array binding signal (z-score),[9],-0.535
same,glycan array binding signal (z-score),[10],-0.204
same,glycan array binding signal (z-score),[11],4.79
same,glycan array binding signal (z-score),[12],-0.756
same,glycan array binding signal (z-score),[13],-0.496
same,glycan array binding signal (z-score),[14],-0.386
same,glycan array binding signal (z-score),[15],-0.598
same,glycan array binding signal (z-score),[16],-0.093
same,glycan array binding signal (z-score),[17],-0.82
same,glycan array binding signal (z-score),[18],1.34
same,glycan array binding signal (z-score),[19],-0.414
same,glycan array binding signal (z-score),[20],-0.639
same,glycan array binding signal (z-score),[21],0.475
same,glycan array binding signal (z-score),[22],13.3
same,glycan array binding signal (z-score),Neu5Ac(b2-6)GalNAc,-0.726
same,glycan array binding signal (z-score),Neu5Gc(a2-6)GalNAc,-0.244
